Measurements reported in PubChem BioAssay AID2763 (National Center for Advancing Translational Sciences (NCATS), 2010).
Records with an inconclusive call do not appear. Activity calls are given as the source filed them. The call rests on the fitted dose curve; in most records, active means well fitted inhibition curve with a large enough effect; inconclusive means small, poorly fitted or top-dose-only effect, or effect the other way; inactive means no such curve, though single readings can be large or run the other way.

Test: Concentration response confirmation VP16 counterscreen for inhibitors of ROR gamma transcriptional activity; further: nearly all actives have a fitted effect of over 70% in size
Settings: Drosophila S2 Gal4-VP16 UAS-luciferase, luminescence, 20 h; series mostly up to 46.1 µM
Outline: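 Drosophila Schneider cells stably carrying Gal4-VP16 under metallothionein promoter plus UAS-Photinus luciferase. Compound preincubated 1 hr, then 700 uM copper sulfate induction for 20 hr at ambient temperature; luminescence read.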
Potency means the concentration at half of the fitted maximal effect.

SMILES	Potency
CCN(CC(=O)Nc1ccc2c(c1)CCC2)Cc1nc2ccccc2c(=O)[nH]1	15.8 µM (active)
Cc1cc(Br)c2nc3c(c(C(=O)O)c2c1)CCCCC3	inactive
COc1ccc(-c2c[n+]3c(n2-c2ccc(C)cc2)CCCCC3)cc1	3.53 µM (active)
O=C(CSc1n[nH]c(=O)n1-c1ccc2c(c1)OCCO2)Nc1ccccc1	inactive
CCN(CC)C1CC(=O)N(c2cccc(C)c2)C1=O (stereo not drawn)	25 µM (active)
Cc1ccccc1NC(=O)CCN1CCN(C)CC1	inactive
COc1ccc(C(=O)Nc2ccc(NC(=O)c3cccs3)cn2)cc1	inactive
CCOC(=O)c1nnsc1Nc1ccc(C)c(C)c1	inactive
CCN1CCCc2cc(CN(CCN3CCOCC3)C(=S)Nc3ccc(C)cc3)ccc21	11.2 µM (active)
CCOc1cc(C)c(S(=O)(=O)NC2CCCCC2)cc1C	inactive
CCN(CC)c1ccc(/C=N/n2c(-c3ccccc3Br)n[nH]c2=S)cc1	inactive
COc1ccc2nc(N3C(=O)CNC3=S)sc2c1	8.88 µM (active)
COc1ccc(Cl)c(Cn2c(NCc3ccco3)nc3c2c(=O)n(C)c(=O)n3C)c1	1.99 µM (active)
O=C(CSc1ccccc1C(=O)N1CCCCC1)NCC1CCCCC1	inactive
CCN(CC)c1ccc2cc(-c3nc4ccccc4[nH]3)c(=O)oc2c1	9.96 µM (active)
Cc1ccc(NC(=S)NCCN(C2CCCCC2)C2CCCC2)cc1C	22.3 µM (active)
COC(=O)c1ccc2nc(Nc3nc4ccc(F)cc4s3)sc2c1	5.6 µM (active)
CC(C)(C)c1ccc(-c2noc(CCC(=O)Nc3cccnc3)n2)cc1	1.99 µM (active)
